According to the antibiotic and cytotoxicity screens of Wong et al. (2023):
Hit rate of the full screen: of about 39,000 compounds, about 3,300 (8.5%) were called active. This excerpt belongs to a sample that is enriched for actives.

What follows are compounds tested on HepG2 (assay: cytotoxicity call (relative viability < 0.9)). Conditions: 10 µM.
In the case of C[C@H](CO)N1C[C@H](C)[C@H](CN(C)C(=O)Nc2ccc(F)cc2)Oc2ccc(NS(C)(=O)=O)cc2C1=O, the cytotoxicity call is reported as “inactive”.
COc1ccc(CN(C)C[C@H]2Oc3c(NC(=O)Nc4ccc(C(F)(F)F)cc4)cccc3C(=O)N([C@@H](C)CO)C[C@H]2C)cc1 was tested, and the cytotoxicity call was “active”.
With CNCCCC1c2ccccc2C=Cc2ccccc21.Cl the cytotoxicity call was “active”.
CO[C@@H]1CN(C)C(=O)c2cc(NC(=O)Nc3ccccc3F)ccc2OC[C@@H](C)N(Cc2ccccc2C(=O)O)C[C@H]1C was tested, and the cytotoxicity call was “inactive”.
For Cc1noc(C)c1S(=O)(=O)Nc1ccc2c(c1)C(=O)N([C@@H](C)CO)C[C@@H](C)[C@@H](CN(C)S(=O)(=O)c1ccccc1)O2, the cytotoxicity call was “inactive”.
With CN([C@@H](Cc1ccc(OS(=O)(=O)c2cccc3cnccc23)cc1)C(=O)N1CCN(c2ccccc2)CC1)S(=O)(=O)c1cccc2cnccc12 the cytotoxicity call was “inactive”.
In the case of COc1cccc(NC(=O)N(C)C[C@@H]2Oc3ncc(C#Cc4ccncc4)cc3C(=O)N([C@H](C)CO)C[C@@H]2C)c1, the cytotoxicity call is reported as “inactive”.
Cc1ccc(S(=O)(=O)Nc2ccc3c(c2)C(=O)N([C@@H](C)CO)C[C@@H](C)[C@H](CN(C)C(=O)Cc2ccccc2)OCCCC[C@H](C)O3)cc1 was tested, and the cytotoxicity call was “inactive”.
C[C@@H]1CCCCO[C@H](CN(C)Cc2ccccc2)[C@@H](C)CN([C@@H](C)CO)C(=O)c2cc(NC(=O)c3ccccc3)ccc2O1 was tested, and the cytotoxicity call was “inactive”.
For C[C@@H]1CN([C@@H](C)CO)C(=O)Cc2cc(NS(=O)(=O)c3cccs3)ccc2O[C@H]1CN(C)Cc1ccc(Cl)c(Cl)c1, the cytotoxicity call was “inactive”.
For C[C@@H]1CN([C@@H](C)CO)C(=O)c2cc(NS(=O)(=O)c3ccc(F)cc3)ccc2O[C@H]1CN(C)Cc1ccc(-c2ccccc2)cc1, the cytotoxicity call was “inactive”.
